This note sets out measurements from the antibiotic and cytotoxicity screens of Wong et al. (2023).

About 3,300 (8.5%) of roughly 39,000 compounds were called active. Many of the other results were omitted from the sample, so actives are more common in it than they were.

The test system of the experiment is HepG2. In words: cytotoxicity call (relative viability < 0.9). The settings on record: 10 µM.
Consider `CCS(=O)(=O)Nc1ccc2c(c1)C(=O)N(C)[C@H]1CC[C@@H](CC(=O)NCc3ccccc3F)O[C@H]1CO2`, for which the cytotoxicity call is “inactive”.

For `c1ccc(-c2cc(-c3nc4ccccc4[nH]3)c3ccccc3n2)cc1`, the cytotoxicity call is “inactive”. In the case of `COc1cccc(S(=O)(=O)N(C)C[C@H]2Oc3ncc(C#CCC(C)C)cc3C(=O)N([C@@H](C)CO)C[C@H]2C)c1` it was “inactive”; in that of `CC/C=C\C/C=C\C/C=C\C/C=C\C/C=C\C/C=C\CCC(=O)OCC`, “inactive”; in that of `COC(=O)N/N=C/c1ccc([N+](=O)[O-])o1`, “inactive”. Regarding `C[C@H](CO)N1C[C@H](C)[C@H](CN(C)CC2CC2)Oc2cc(C#Cc3cccc(F)c3)ccc2S1(=O)=O`, the cytotoxicity call is “inactive”. As for `C[C@@H]1CCCCO[C@@H](CN(C)C(=O)Nc2cccc3ccccc23)[C@H](C)CN([C@@H](C)CO)C(=O)c2cc(NS(=O)(=O)c3ccc(Cl)cc3)ccc2O1`, the cytotoxicity call was “inactive”. The same measure for `C[C@@H]1CCCCO[C@@H](CN(C)Cc2ccc3c(c2)OCO3)[C@H](C)CN([C@@H](C)CO)C(=O)c2cc(NC(=O)Nc3ccc(C(F)(F)F)cc3)ccc2O1`: “active”; for `C[C@@H]1CN([C@H](C)CO)S(=O)(=O)c2ccc(C#Cc3ccc(F)cc3)cc2O[C@@H]1CN(C)CC1CC1`: “inactive”; for `CC(=O)N1[C@@H]2c3cccc(=O)n3C[C@H]1[C@H](CO)[C@H]2C(=O)N1CCc2ccccc2C1`: “inactive”. The same measure for `COc1ccc(NC(=O)Nc2cccc3c2O[C@H](CN(C)Cc2ccc(C(F)(F)F)cc2)[C@H](C)CN([C@@H](C)CO)C3=O)cc1`: “inactive”; for `COc1cccc(CN(C)C[C@@H]2OCc3ccccc3-c3c(n(C)c4ccccc34)C(=O)N([C@@H](C)CO)C[C@@H]2C)c1`: “inactive”; for `COc1ccc(-n2nc(CCC(=O)N(C)O)cc2-c2ccc(Cl)cc2)cc1`: “active”. In the case of `C=CCCN(CC#C[C@H]1Oc2ccccc2S(=O)(=O)N2CCC[C@@H]12)S(=O)(=O)c1ccc(C)cc1` it was “active”; in that of `COc1cc(Nc2ncc(F)c(Nc3ccc4c(n3)N(COP(=O)(O)O)C(=O)C(C)(C)O4)n2)cc(OC)c1OC`, “active”; in that of `Cc1ccc(S(=O)(=O)N(C)C[C@@H]2OCCCC[C@H](C)Oc3ccc(NC(=O)NC4CCCCC4)cc3C(=O)N([C@@H](C)CO)C[C@@H]2C)cc1`, “inactive”. For the compound `Cc1ccc(S(=O)(=O)Nc2ccc3c(c2)C(=O)N([C@@H](C)CO)C[C@H](C)[C@@H](CN(C)Cc2ccc(Cl)c(Cl)c2)O3)cc1`, the cytotoxicity call was “inactive”. With `C[C@H](CO)N1C[C@H](C)[C@H](CN(C)CC2CCCCC2)OCCCC[C@H](C)Oc2ccc(NC(=O)CCCN(C)C)cc2C1=O`, the cytotoxicity call was “inactive”. Turning to `C[C@@H]1CCCCO[C@H](CN(C)CC2CCCCC2)[C@H](C)CN([C@@H](C)CO)C(=O)c2cc(NC(=O)NC3CCCCC3)ccc2O1`, the cytotoxicity call is “inactive”. `Cc1nc(-c2ccccc2)cs1`: the cytotoxicity call was “inactive”.

As to `CC(C)CCCC(C)C1CCC2C3CC(=O)C4CC(O)CCC4(C)C3CCC12C` (stereo not drawn) [5alpha-CHOLESTAN-3beta-OL-6-ONE ], the cytotoxicity call was “inactive”. On to `CCS(=O)(=O)Nc1ccc2c(c1)C(=O)N(C)[C@H]1CC[C@H](CC(=O)NCc3ccc(OC)cc3)O[C@@H]1CO2`, for which the cytotoxicity call is “inactive”.

With `C=CCN(Cc1ccccc1)C(=O)[C@@H]1N(CCOCCO)C(=O)[C@@H]2[C@H](C(=O)O)[C@@H]3C=C[C@@]21O3`, the cytotoxicity call was “inactive”. With `C[C@@H]1CN([C@H](C)CO)C(=O)c2cc(NC(=O)CCC(F)(F)F)ccc2O[C@@H]1CN(C)Cc1ccc(Cl)c(Cl)c1`, the cytotoxicity call was “inactive”.

For the compound `C[C@@H]1CN([C@H](C)CO)C(=O)c2cccc(NC(=O)c3ccc(-c4nccs4)cc3)c2O[C@H]1CN(C)CC1CCCCC1`, the cytotoxicity call is “active”.

With `CC(=O)n1nc(-c2cccnc2)nc1N`, the cytotoxicity call was “inactive”. For the compound `C[C@@H]1CCCCO[C@H](CN(C)S(=O)(=O)c2cccs2)[C@H](C)CN([C@H](C)CO)C(=O)c2cc(NC(=O)C3CCCCC3)ccc2O1`, the cytotoxicity call is “inactive”.

`C[C@@H]1CCCCO[C@H](CN(C)Cc2ccccc2)[C@@H](C)CN([C@@H](C)CO)C(=O)c2cc(NS(=O)(=O)c3cccs3)ccc2O1`: the cytotoxicity call was “inactive”. `O=C(N[C@@H]1CC=CC[C@H](CC(=O)N(CCO)Cc2ccccc2)C(=O)NCC(c2ccccc2)OC1=O)OCC1c2ccccc2-c2ccccc21` (stereo partly drawn): the cytotoxicity call was “inactive”.

In the case of `O=C1CN(N=Cc2ccc([N+](=O)[O-])o2)C(=O)N1`, the cytotoxicity call is “active”. Consider `COC(=O)c1[nH]c(C(=O)OC)c(O)c1O`, for which the cytotoxicity call is “inactive”. Take `CC(=O)OC1CCC2(C)C(CCC3C4CC=C(C(C)=O)C4(C)CCC32)C1` (stereo not drawn) [3-beta-ACETOXYALLOPREG-16-EN-20-ONE ]: the cytotoxicity call was “inactive”.

As to `COC1C(C(=O)O)OC(C)C(O)C1O.COC1OC(C(=O)O)C(O)C(O)C1O` (stereo not drawn) [ALGINIC ACID [Mol Wt ~200,000; monomers shown] ], the cytotoxicity call is “active”.

With `COc1ccc(NC(=O)Nc2ccc3c(c2)C(=O)N([C@@H](C)CO)C[C@H](C)[C@@H](CN(C)C(=O)Nc2ccccc2)OCCCC[C@H](C)O3)cc1`, the cytotoxicity call was “inactive”.

For the compound `COc1ccc(-n2cc(C(=O)NO)nn2)cc1`, the cytotoxicity call was “active”.

As to `C[C@H]1CN([C@@H](C)CO)C(=O)c2c(c3ccccc3n2C)-c2ccccc2CO[C@H]1CN(C)Cc1cccc(F)c1`, the cytotoxicity call is “inactive”. `O=C1O[C@@H](c2ccccc2)[C@@H](c2ccccc2)N2[C@@H](c3ccccc3OCCO)[C@]3(C(=O)Nc4ccc(C#CC5=CCCCC5)cc43)[C@@H](C(=O)O)[C@H]12`: the cytotoxicity call is “inactive”. On to `COc1ccc(CN(C)C[C@H]2OCCCC[C@H](C)Oc3ccc(NC(=O)Nc4ccccc4)cc3C(=O)N([C@H](C)CO)C[C@H]2C)cc1`, for which the cytotoxicity call is “inactive”. `C[C@@H]1CCCCO[C@@H](CN(C)C(=O)Nc2cccc3ccccc23)[C@@H](C)CN([C@@H](C)CO)C(=O)c2cc(N(C)C)ccc2O1`: the cytotoxicity call was “inactive”. On to `CN1C(=O)c2ccccc2C1=O`, for which the cytotoxicity call was “inactive”. With `COC(=O)c1c(CC[C@@H](CO)NC(=O)N[C@H](Cc2ccccc2)Cn2cc(-c3ccccc3N)nn2)oc(C(C)=O)c1C(=O)OC`, the cytotoxicity call was “inactive”.
